# Laboratory results as given in PubChem BioAssay (Tox21).
# Records with an inconclusive call do not appear. Where a call stands in place of a potency, no number is given. Unmarked numbers belong to inactive results. The source made the active and inactive calls. Calls come from the whole dose curve; as a rule, active = well fitted cell-killing curve with a large enough effect in the repeat runs; inconclusive = weak or mixed curves, or effect the other way; inactive = flat fitted curve, though single readings scatter.
# Assay: cAMP Responsive Elements (CRE) small molecule antagonists, cell-based qHTS assay: qHTS cell viability counter screen (AID 2060913); note: nearly all actives have a fitted effect of over 40% in size
# Conditions: CRE-bla HEK293T viability, CellTiter-Glo luminescence, 5 h; series mostly up to 92.4 µM
# How it was run: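 Cytotoxicity read in the same wells as the CRE-bla HEK293T antagonist assay: after 3 h compound with 0.25 uM NKH477 final and 2 h beta-lactamase substrate, CellTiter-Glo luminescence measured.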
# Potency is the fitted concentration of half-maximal effect.
Compound,"viability change, negative = cytotoxic",Potency
N[C@@H](COP(=O)(O)O)C(=O)O,4.6% [at 18.9 µM],–
O=C1O[C@@H]2[C@@H](O)[C@H](O)O[C@@H]2[C@H]1O,–,inactive
CC(=O)OCC(=O)[C@@]1(O)CC[C@H]2[C@@H]3CCC4=CC(=O)C=C[C@]4(C)[C@H]3[C@@H](O)C[C@@]21C,–,inactive
CCN(CC)CCOc1ccc(Cc2ccccc2)cc1,–,inactive
Cc1cc(NC(=O)C(=O)O)cc(C)c1Oc1ccc(O)c2c1CCC2,–,inactive
C[C@@]12CCC[C@H]1[C@@H]1CC[C@H]3C[C@@H](O)CC[C@]3(C)[C@H]1CC2,–,inactive
CCc1cc(C(N)=S)ccn1,–,inactive
CCOC(=O)O[C@H](C)OC(=O)c1ccc2c(c1)cc(C(=O)NC1CCN(C(C)C)CC1)n2Cc1cc(-c2ccc(Cl)s2)on1,–,57.1 µM (active)
CS(=O)(=O)c1ccc([C@@H](O)[C@@H](CO)NC(=O)C(Cl)Cl)cc1,–,inactive
CCCCCCN,–,inactive
C[C@@H]1NC(=O)[C@@H](N)CNC(=O)[C@H](C2CCNC(N)=N2)NC(=O)/C(=C/NC(N)=O)NC(=O)[C@H](CNC(=O)C[C@@H](N)CCCN)NC1=O (stereo not given in full),-0.0663% [at 0.349 µM],–
O=C(O)CCc1nc(-c2ccccc2)c(-c2ccccc2)o1,–,inactive
CC(C)(c1cc(Br)c(OCCO)c(Br)c1)c1cc(Br)c(OCCO)c(Br)c1,–,inactive
C=CC(C)(O)CC/C=C(\C)CC (stereo not given),–,inactive
OCCO,–,inactive
O=C(O)/C=C/c1ccc(O)c(O)c1,–,inactive
O=C(O)c1c2ccccc2cc2ccccc12,–,inactive
CC1=NN(c2cccc(S(=O)(=O)O)c2)C(=O)C1,–,inactive
Brc1ccccn1,–,inactive
CC(C)=CCC/C(C)=C/C(=O)O,–,inactive

Compound,"viability change, negative = cytotoxic",Potency
CN1[C@@H]2CC[C@H]1CC(OC(=O)c1c[nH]c3ccccc13)C2 (stereo not given in full),–,inactive
c1ccsc1,–,inactive
CCCCC/C(=C\c1ccccc1)CO,–,inactive
O=C(NC1CCN(CCc2c[nH]c3ccccc23)CC1)c1ccccc1,–,inactive
CCOC(=O)c1ccccc1O,–,inactive
COC(=O)Nc1nc2ccc(C(=O)C3CC3)cc2[nH]1,–,inactive
CCCCCCCCCCCCc1ccc(O)cc1,–,61.1 µM (active)
CCCCNc1ccc(C(=O)OCCN(CC)CC)cc1,–,inactive
C=CC(C)(O)CC/C=C(/C)CCC=C(C)C (stereo not given),–,inactive
Cc1ccc2oc(CN(Cc3ccccc3)C(=O)Nc3c(F)cc(F)cc3F)c(-c3ccc(Cl)cc3)c2c1,–,inactive
CC(=O)[C@H]1CC[C@H]2[C@@H]3CC=C4C[C@@H](O)CC[C@]4(C)[C@H]3CC[C@]12C,–,inactive
C[N+]1(CC2COC(c3ccccc3)(c3ccccc3)O2)CCCCC1 (stereo not given),0.835% [at 18.9 µM],–
CC(C#N)(CCC(=O)O)N=NC(C)(C#N)CCC(=O)O (stereo not given),–,inactive
CCCCCCCC/C=C\CCCCCCCC(=O)OCC,–,inactive
CCC(=O)c1cccc(Cl)c1,–,inactive
CCCCC(CC)COC(=O)c1ccccc1O (stereo not given),–,inactive
CC(C)(C)CC(C)(C)N,–,inactive
C=C(C)C(=O)OCCOCCOCCOCCOC(=O)C(=C)C,–,inactive
CC(C)(CO)[C@@H](O)C(=O)NCCC(=O)O,–,inactive
CC(C)C[C@H](NC(=O)[C@H](CCc1ccccc1)NC(=O)CN1CCOCC1)C(=O)N[C@@H](Cc1ccccc1)C(=O)N[C@@H](CC(C)C)C(=O)[C@@]1(C)CO1,–,inactive
